# “And” between values parts separate entries of the source, which are not always exact repeats. Identical values can stand only once. The source made the active and inactive calls. The calls were made as follows: active = hit-call score of the fitted dose curve at least 0.9, where 1 is the maximum; inactive = score below 0.9.
# Test system: TTR (gene 7276)
# Assay: CCTE_GLTED_hTTR_0.125uM: CCTE's human Transthyretin (hTTR) Inhibition Assay, with 0.125uM TTR, Great Lakes Toxicology and Ecology Division (GLTED) Lab (AID 2284431);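 also: hits lower the fluorescence signal relative to DMSO baseline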
# How it was run: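 TTR at 0.125uM incubated 2 h with test chemical; displacement of bound ANSA read by fluorescence (ex 380, em 475). Activity is signal loss versus DMSO baseline.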
row,SMILES,AC50
1,O=C(NC(=O)c1c(F)cccc1F)Nc1cc(Cl)c(OC(F)(F)C(F)C(F)(F)F)cc1Cl (configuration not stated),2.76 µM (active)
2,CCCCCCCCCCCCOS(=O)(=O)O,2.56 µM (active) and 5.11 µM (active)
3,O=C(CBr)c1ccc(O)cc1,4.69 µM (active)
4,O=[N+]([O-])c1ccccc1O,34.8 µM (active) and 21.1 µM (active)
5,CCOCn1c(-c2ccc(Cl)cc2)c(C#N)c(Br)c1C(F)(F)F,0.0346 µM (active)
6,Nc1ccc(N)cc1,2.42 µM (active)
7,CCCCCCCCCCCCc1cccc(S(=O)(=O)O)c1,6.89 µM (active)
8,Oc1c(Br)cc(Br)cc1Br,0.0287 µM (active)
9,Cc1cc(Cl)ccc1O,14.9 µM (active)
10,O=C(O)COc1cc(Cl)c(Cl)cc1Cl,0.692 µM (active)
11,Oc1cc(Cl)c(Cl)cc1Cl,0.114 µM (active)
12,O=C1c2ccccc2C(=O)C1C(=O)C(c1ccccc1)c1ccc(Cl)cc1 (configuration not stated),3.48 µM (active)
13,COc1nn(C(=O)NS(=O)(=O)c2ccccc2OC(F)(F)F)c(=O)n1C,9.99 µM (active)
14,CCOP(=S)(OCC)O/N=C(\C#N)c1ccccc1,2.07 µM (active)
15,Cc1cc(Cl)ccc1OCCCC(=O)O,2.64 µM (active)
16,O=[N+]([O-])c1ccc(Cl)c([N+](=O)[O-])c1,4.83 µM (active)
17,O=S1(=O)OC(c2cc(Br)c(O)c(Br)c2)(c2cc(Br)c(O)c(Br)c2)c2ccccc21,0.109 µM (active)

# From PubChem BioAssay (EPA / NIEHS)
